High-throughput results as filed in PubChem BioAssay.
eLon inh = E. coli protease La inhibition. purified E. coli Lon protease, fluorescence polarization. inhibition, % at 7.94 µM. 360,000 tested, 0.42% active; in the data active = inhibition above about 13%, passing the limit was not always enough;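 note: 0% = enzyme with probe and DMSO and 100% = no enzyme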
Bcl-xL primary = blocks human Bcl-xL binding to Bim BH3 peptide; Q07817; GST-Bcl-xL / FITC-Bim BH3 peptide fluorescence polarization; inhibition, % at 10.9 µM; 320,000 tested, 0.7% active;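 active = inhibition above the mean of all tested compounds plus 3 SD, cutoff set per campaign, cut at about 30% in these data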;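 note: 0% = DMSO wells and 100% = unlabeled Bim-BH3 peptide competitor; inhibitors lower millipolarization by displacing the labeled peptide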
EBV gp42 block = inhibitors of Epstein-Barr virus glycoprotein 42; Fluorescence polarization binding assay, mP read-out; inhibition, % (tested at 21.74 µM); 220,000 tested, 0.42% active; in the data active = inhibition above about 50%
GLD-1 RNA inh = GLD-1-TGE RNA interaction inhibition (C. elegans); AID 2280; Q17339; inhibition, % at 5.96 µM; 320,000 tested, 0.44% active; purified GLD-1 + fluorescein TGE RNA, fluorescence polarization;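 active = percent inhibition above a per-plate cutoff, the plate mean of test compounds plus 3 SD, cut at about 30% in these data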;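 note: 0% = DMSO wells with GLD-1 and probe and 100% = wells lacking GLD-1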
Target sequence (Q17339 whole entry, looked up): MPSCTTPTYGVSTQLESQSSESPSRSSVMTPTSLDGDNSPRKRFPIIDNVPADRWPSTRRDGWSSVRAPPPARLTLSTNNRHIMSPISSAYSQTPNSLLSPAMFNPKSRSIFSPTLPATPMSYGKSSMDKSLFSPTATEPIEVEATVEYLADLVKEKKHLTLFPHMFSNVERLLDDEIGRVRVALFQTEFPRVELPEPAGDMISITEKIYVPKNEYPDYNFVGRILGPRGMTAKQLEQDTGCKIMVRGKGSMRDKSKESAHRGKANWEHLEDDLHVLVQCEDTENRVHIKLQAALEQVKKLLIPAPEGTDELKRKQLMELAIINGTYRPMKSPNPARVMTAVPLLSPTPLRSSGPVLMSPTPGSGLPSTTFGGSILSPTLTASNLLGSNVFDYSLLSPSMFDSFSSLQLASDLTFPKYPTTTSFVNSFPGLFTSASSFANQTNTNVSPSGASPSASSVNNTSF
MEX-5 binding = C. elegans MEX-5 TCR-2 RNA binding activity | Q9XUB2 | MEX-5/FITC-TCR2 RNA binding, fluorescence polarization; hits give low values | activity score (negative = inhibition of binding), % at 10 µM | 300,000 tested, 0.38% active;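 active = inhibition past about -25% in most replicates, and total fluorescence under double the plate's negative control median, limit read from the data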;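 note: 0% = DMSO and -100% = 5 µM competing unlabeled TCR2 RNA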
MCL1 BIM primary = disrupts human MCL1 binding to BIM-BH3 peptide. GST-MCL1 / FITC-Bim-BH3 fluorescence polarization. Q07820. 320,000 tested, 0.68% active. inhibition, % at 10.9 µM. AID 2057;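 active = inhibition above the mean inhibition of all tested compounds plus 3 SD, set per campaign, cut at about 40% in these data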;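 note: 0% = DMSO wells and 100% = unlabeled Bim-BH3 peptide control; higher means more loss of mP so more displacement of Bim peptide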
The depositor's hits bear a star; ? = inconclusive; nt = no result given. Only some compounds are listed: those with a hit (about 1.5% of all), similar ones and a draw of the others.

SMILES | eLon inh | Bcl-xL primary | EBV gp42 block | GLD-1 RNA inh | MEX-5 binding | MCL1 BIM primary
O=C(COC(=O)c1ccccc1O)NCCc1c[nH]c2ccccc12 | -13 | nt | nt | 3 | nt | nt
COc1ccc(-c2cn3nc(SCC(=O)NC4CCCCC4)ccc3n2)cc1 | -3 | 0 | nt | 6 | 2 | -7
Cn1cccc1CC(=O)N/N=C\c1c2ccccc2cc2ccccc12 | 1 | 33* | -4 | 18 | -4 | 51*
O=C1CCC[C@@H]2[C@@H](Cc3ccccc3)[C@H](N3CCN(c4ccccc4)CC3)C[C@@H]3CCN1[C@@H]32 | 2 | nt | nt | nt | nt | nt
Oc1cccc2ccc(N3CCOCC3)nc12 | -14 | 10 | nt | 0 | 2 | 3
Nc1ccccc1C(=O)Nc1cccc2ccccc12 | 9 | nt | nt | nt | 2 | nt
CCN(CC)CC(O)CNc1ccnc2c(Cl)ccc(Cl)c12 (configuration not stated) | 2 | nt | nt | nt | nt | nt
O=C(c1cccc(Cl)c1)N1CCC2CC1c1cc(-c3ccccc3)ccc12 (configuration not stated) | -3 | nt | nt | nt | nt | nt
COc1ccccc1NC(=O)/C(C#N)=C/c1cc([N+](=O)[O-])ccc1N1CCCC1 | -53 | -20 | 161* | -20 | -83* | -45
O=C1c2cc(CO)cc(O)c2C(=O)c2c(O[C@@H]3OC(CO)[C@@H](O)[C@@H](O)[C@@H]3O)cccc21 (some centres not stated) | 6 | 11 | nt | 10 | -5 | 14
COc1cc2c(cc1OC)C(c1ccc(-c3ccc(Cl)c(Cl)c3)o1)=NCC2 | -13 | 3 | 7 | 3 | -35* | -2
CN(C)c1ccc(/C=N/NC(=O)CN2CCCCC2)cc1Br | -3 | 7 | nt | 4 | 1 | 5
Cc1ccc(-n2c(SC3CCOC3=O)nc3ccccc3c2=O)cc1 (configuration not stated) | nt | 31* | 4 | 4 | 1 | 9
O=[N+]([O-])c1cc(/C=N\Nc2nccs2)ccc1O | nt | nt | 93* | nt | -100* | nt
COc1cc(OC)c2c(O)c3c(c(-c4c5c(c(O)c6c(OC)cc(OC)cc46)CO[C@@H](C)[C@H]5O)c2c1)[C@H](O)[C@H](C)OC3 | -19 | 24 | 13 | 27 | ? | 56*
COc1ccc(/C=c2\sc3nc(=O)c(C)nn3c2=O)c(OC)c1 | -3 | -14 | -136 | -5 | -40* | -22
CC(=O)N1c2ccc(S(=O)(=O)N3CCCC(C(=O)Nc4ccc(F)cc4)C3)cc2CC1C (configuration not stated) | -11 | 73* | nt | -1 | 1 | 11
O=C(O)c1cccc(CN2C(=O)c3ccccc3C2=O)c1 | 5 | 4 | nt | -5 | 0 | -3
CCOC(=O)/C(C#N)=C/c1cc2cc(C)c(C)cc2nc1Cl | -15 | -4 | -19 | -9 | -3 | -11
CC(OC(=O)c1c2c(nc3ccccc13)/C(=C\c1ccc3c(c1)OCO3)CCC2)C(=O)Nc1ccc(S(N)(=O)=O)cc1 (configuration not stated) | 77* | nt | 149* | nt | nt | nt
Cc1cc2n(n1)C(c1c[nH]c3ccccc13)Nc1ccccc1-2 (configuration not stated) | -10 | 10 | -6 | 23 | -32* | 7
CC(=O)N1c2ccc(S(=O)(=O)N3CCCC(C(=O)Nc4ccc(C)cc4)C3)cc2CC1C (configuration not stated) | 3 | nt | nt | nt | nt | nt
c1cc(Nc2cccc3nccnc23)c2nccnc2c1 | -9 | -7 | -18 | -14 | -29* | -13
COc1ccccc1Nc1nc2ccc(C)cc2cc1C#N | 1 | 0 | 57* | 4 | -3 | -3
Cc1cc(C)cc(OC(=O)COc2ccccc2C)c1 | -4 | -3 | nt | 5 | 0 | 1
SMILES | eLon inh | Bcl-xL primary | EBV gp42 block | GLD-1 RNA inh | MEX-5 binding | MCL1 BIM primary
Cc1ccc(C(=O)NNC(=O)c2cccc(S(=O)(=O)N3CCOCC3)c2)cc1 | -8 | nt | nt | 1 | nt | nt
O=C(COC(=O)c1cc(=O)[nH]c2ccccc12)NCc1ccc(Cl)cc1 | -3 | 0 | nt | 3 | nt | 5
CC(C)(C)c1ccc(OCC(=O)Nc2ccc3c4c(cccc24)C(=O)NC3=O)cc1 | 18 | nt | 57* | nt | -7 | nt
Cc1cc(N)ccc1-n1c(C)ccc1C | -12 | 11 | -4 | 4 | 1 | 13
O=C(O)c1ccc(-n2c(-c3cc(-c4ccco4)[nH]n3)n[nH]c2=S)cc1 | 0 | 9 | -42 | 3 | -92* | 38
CCOC(=O)c1c(NC(=O)CC2Nc3ccccc3NC2=O)sc(C)c1C (configuration not stated) | -2 | 1 | -120 | -6 | -35* | -10
O=c1[nH][nH]c2cc(=O)n(-c3ccc(Cl)cc3)nc12 | -2 | 20 | 6 | 2 | -32* | 23
O=C(c1ccco1)N1CCN(c2ncnc3c(-c4ccc(Cl)cc4)nsc23)CC1 | -7 | 6 | nt | 4 | -29* | 9
CCSC1=NSC2=NC(=O)/C(=C\c3coc4ccccc4c3=O)C(=N)N12 | -352 | -5 | 88* | -148 | nt | -12
O=C(NNC(=O)c1ccccc1[N+](=O)[O-])c1cnccn1 | -1 | 0 | -23 | 5 | -65* | 2
COc1ccccc1NC(=O)NC1(C(=O)NCC2CCCO2)CCCCC1 (configuration not stated) | 5 | 1 | nt | 9 | 1 | 9
COc1cc(/C=C2/NC(=O)N(Cc3ccccc3F)C2=O)cc(OC)c1O | -10 | 10 | 35 | 66* | -10 | 14
CCOc1ccc(NC(=O)CN(C)C(=O)c2ccc(OCC(=O)N3CCOCC3)c(OC)c2)cc1OCC | -5 | nt | nt | nt | nt | nt
CCCCNC1=CC(=O)C(=O)c2ccccc21 | -7 | 5 | -15 | 1 | 0 | -1
Cc1ccc(C(=O)/C=C/Nc2cccc(O)c2)cc1 | 0 | 40* | -12 | 13 | -2 | 40*
COc1ccc(C(C)=O)cc1CN(c1ccccc1OC)S(=O)(=O)c1cccs1 | -8 | -4 | nt | 9 | -2 | -7
Cn1ccnc1Sc1nc2ccccc2nc1NS(=O)(=O)c1ccccc1 | 1 | 34* | 12 | 39* | -11 | 39
CC1(c2nnc(-c3cccc(Cl)c3)o2)CC(c2ccccc2Br)=NO1 (configuration not stated) | -6 | 1 | nt | 6 | 1 | 0
CC1(C)CC(=O)C2=C(C1)OC(N)=C(C#N)C2c1ccc[nH]1 (configuration not stated) | -16 | 33* | -3 | 8 | -3 | 26
